PubChem BioAssay (NCI)
Compounds without any hit were thinned out: in the full panel of roughly 83,000, 20% have a hit.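 The endpoint reported here, percent growth, reads 100 for growth as untreated, 0 for no net growth and -100 for all cells dead.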 Activity calls are given as the source filed them. How the source made its calls: active means growth percent below 10; inactive means the rest.

What was measured:
Assay in all cases: NCI-60 one-dose screen, 48 h (100 = growth as untreated, 0 = no growth, -100 = all killed)
Details in all cases: 10 µM unless noted
T-47D breast = system: T-47D breast
BT-549 breast = system: BT-549 breast
MDA-MB-435 melanoma = system: MDA-MB-435 melanoma
SW-620 colon = system: SW-620 colon
MCF7 breast = system: MCF7 breast
HCT-116 colon = system: HCT-116 colon
HCC-2998 colon = system: HCC-2998 colon
KM12 colon = system: KM12 colon

Measured: growth

O=C(Nc1cccc(-n2cc(-c3ccncc3)c(-c3ccc(Cl)c(O)c3)n2)c1)Nc1cccc(C(F)(F)F)c1
active: HCT-116 colon 9.75% | KM12 colon 2.46%
inactive: T-47D breast 18.5% | BT-549 breast 36% | MDA-MB-435 melanoma 15.6% | SW-620 colon 28.5% | MCF7 breast 10.3% | HCC-2998 colon 40.1%

Cc1nc2ncccc2nc1Nc1ccc(S(=O)(=O)Nc2ccccn2)cc1
inactive: T-47D breast 91.2% | BT-549 breast 83.3% | MDA-MB-435 melanoma 109% | SW-620 colon 102% | MCF7 breast 92.7% | HCT-116 colon 92% | HCC-2998 colon 99.5% | KM12 colon 97.8%

COc1ccc(Nc2ncccc2C(=O)NCc2cn(Cc3cccc(Oc4ccccc4)c3)nn2)c(OC)c1
active: MDA-MB-435 melanoma -24.2% | HCC-2998 colon -14.4%
inactive: T-47D breast 51.6% | BT-549 breast 43% | SW-620 colon 26.4% | MCF7 breast 25% | HCT-116 colon 15% | KM12 colon 17.9%

O=C(C1=Cc2cc3ccccc3n2Cc2cnnn21)c1ccccc1
inactive: T-47D breast 28.8% | BT-549 breast 37.5% | SW-620 colon 28.5% | MCF7 breast 35.2% | HCT-116 colon 26.7% | HCC-2998 colon 71.7% | KM12 colon 33.8%
active: MDA-MB-435 melanoma -7.53%

Cc1ccc2nc(-c3cc4c([nH]c5ccccc54)c(-c4ccc(F)c(F)c4)n3)[nH]c2c1
inactive: T-47D breast 77.8% | BT-549 breast 83.7% | MDA-MB-435 melanoma 91.3% | SW-620 colon 101% | MCF7 breast 51.8% | HCT-116 colon 15.2% | HCC-2998 colon 88.6% | KM12 colon 72.4%

CC(=O)Oc1csc(N(C(C)=O)c2cccc(C(F)(F)F)c2)n1
active: BT-549 breast -89.8%
inactive: T-47D breast 87.7% | MDA-MB-435 melanoma 98.1% | SW-620 colon 98.7% | MCF7 breast 90.8% | HCT-116 colon 86.6% | HCC-2998 colon 108% | KM12 colon 99.3%

CC(C)C1=CC2=C(C=O)C[C@@H]3[C@](C)(CCC[C@@]3(C)C(=O)OCC#CCN3CCCC3)[C@H]2CC1
inactive: T-47D breast 54.7% | BT-549 breast 63.9% | MDA-MB-435 melanoma 92.8% | SW-620 colon 88% | MCF7 breast 85.7% | HCT-116 colon 50.3% | HCC-2998 colon 93.9% | KM12 colon 75.1%

NC1=NN(O)C2=CC([N+](=O)[O-])C=CC2=N1 (stereo not drawn)
inactive: T-47D breast 101% | BT-549 breast 104% | MDA-MB-435 melanoma 109% | SW-620 colon 110% | MCF7 breast 96.1% | HCT-116 colon 107% | HCC-2998 colon 97.2% | KM12 colon 103%

COc1ccc(N=Cc2c(O)ccc3c2oc2cc(Cl)c(O)c(Cl)c23)cc1
inactive: T-47D breast 87.9% | BT-549 breast 53.3% | MDA-MB-435 melanoma 94% | SW-620 colon 99.2% | MCF7 breast 69.6% | HCT-116 colon 91.5% | HCC-2998 colon 88.7% | KM12 colon 104%

O=C1c2c(c3c4ccccc4n(CCCCCCBr)c3c3[nH]c4ccccc4c23)C(=O)N1O
inactive: SW-620 colon 15.1% | HCC-2998 colon 18.3% | KM12 colon 10.8%
active: T-47D breast 4.32% | BT-549 breast -3.13% | MDA-MB-435 melanoma 0.62% | MCF7 breast 2.38% | HCT-116 colon 6.41%

COc1ccc(-c2nc(/C=C3/C(=O)Nc4ccc(F)cc43)c3ccccn23)cc1
inactive: T-47D breast 100% | BT-549 breast 104% | MDA-MB-435 melanoma 113% | SW-620 colon 87.7% | MCF7 breast 48.7% | HCT-116 colon 62% | HCC-2998 colon 104% | KM12 colon 102%

Oc1ccccc1/C=N/NC(=S)NC1CC2C=CC1C2 (stereo not drawn)
inactive: T-47D breast 79.9% | BT-549 breast 61% | MDA-MB-435 melanoma 11.9% | SW-620 colon 45.5% | MCF7 breast 80.7% | HCT-116 colon 42.9% | HCC-2998 colon 66.5% | KM12 colon 53%

Clc1cccc(-c2cc(-c3ccc4c(c3)OCCO4)[nH]n2)c1
active: MDA-MB-435 melanoma -37.5% [25 µM]
inactive: T-47D breast 22% [25 µM] | BT-549 breast 53.7% [25 µM] | SW-620 colon 27.5% [25 µM] | MCF7 breast 15.6% [25 µM] | HCT-116 colon 26.3% [25 µM] | HCC-2998 colon 58.1% [25 µM] | KM12 colon 25.7% [25 µM]

O=C(O)c1nc(-c2ccccc2)oc1N1CCOCC1
inactive: T-47D breast 82.9% | BT-549 breast 97.5% | MDA-MB-435 melanoma 97.5% | SW-620 colon 96% | MCF7 breast 98.3% | HCT-116 colon 94.6% | HCC-2998 colon 105% | KM12 colon 88.9%

COc1ccc(-c2[nH]nc(N)c2-c2cc(OC)c3c(c2)OCO3)cc1
inactive: T-47D breast 62% | BT-549 breast 59.2% | SW-620 colon 20.5% | MCF7 breast 32.3% | HCT-116 colon 30.9% | HCC-2998 colon 44.3% | KM12 colon 27.8%
active: MDA-MB-435 melanoma -12.8%

N=C(N)c1ccc(-c2cc(Cl)cc(Cl)c2)cn1
inactive: T-47D breast 83.7% | BT-549 breast 94.5% | MDA-MB-435 melanoma 56.7% | SW-620 colon 82.6% | MCF7 breast 75.9% | HCT-116 colon 92% | HCC-2998 colon 67.5% | KM12 colon 89.8%

O=C(CSc1nc2ccccc2[nH]1)c1ccc(N2CCOCC2)cc1
inactive: T-47D breast 94.1% | BT-549 breast 93% | MDA-MB-435 melanoma 100% | SW-620 colon 94.5% | MCF7 breast 92.2% | HCT-116 colon 94.3% | HCC-2998 colon 98.3% | KM12 colon 104%

COc1ccc(/C=C2\N=C(c3ccccc3)N(C(=O)c3ccccc3O)NC2=O)cc1
inactive: T-47D breast 96.6% | BT-549 breast 92% | MDA-MB-435 melanoma 95% | SW-620 colon 100% | MCF7 breast 92.8% | HCT-116 colon 92% | HCC-2998 colon 93.7% | KM12 colon 92%

CC1(c2ccc(Cl)cc2)OC(=O)CC(=O)O1
inactive: T-47D breast 95.3% | BT-549 breast 109% | MDA-MB-435 melanoma 106% | SW-620 colon 105% | MCF7 breast 101% | HCT-116 colon 100% | HCC-2998 colon 102% | KM12 colon 110%

O=C(NS(=O)(=O)c1ccc2ccccc2c1)n1cc(-c2ccncc2)c(-c2ccc(Cl)c(O)c2)n1
inactive: T-47D breast 78.6% | BT-549 breast 100% | MDA-MB-435 melanoma 51.6% | SW-620 colon 95.2% | MCF7 breast 114% | HCT-116 colon 39.2% | KM12 colon 103%

O=[N+]([O-])c1ccc(Sc2ncccn2)c([N+](=O)[O-])c1
inactive: T-47D breast 41.1% | MDA-MB-435 melanoma 69.2% | SW-620 colon 22.8% | MCF7 breast 34.4% | HCT-116 colon 37.5% | HCC-2998 colon 66.2% | KM12 colon 55.9%
active: BT-549 breast -16.3%

O=[N+]([O-])c1cc(Cl)c2[nH]c3c(Cl)cc([N+](=O)[O-])cc3c2c1
inactive: HCC-2998 colon 34.8%
active: T-47D breast 4.93% | BT-549 breast -0.691% | MDA-MB-435 melanoma -2.12% | SW-620 colon 5.45% | HCT-116 colon 2.09%

Fc1ccc(-c2nc(-c3nc4ncccc4[nH]3)cc3c2[nH]c2ccccc23)cc1F
inactive: T-47D breast 51.7% | BT-549 breast 84% | MDA-MB-435 melanoma 66.1% | SW-620 colon 102% | MCF7 breast 38.7% | HCT-116 colon 30.3% | HCC-2998 colon 100% | KM12 colon 71.9%

COc1cc2c(c(OC)c1OC)-c1ccc(N)c(=O)cc1[C@@H](NC(C)=O)CC2
active: BT-549 breast -12.6% | MDA-MB-435 melanoma 6.15% | HCT-116 colon 1.6% | KM12 colon -20.1%
inactive: T-47D breast 59.7% | SW-620 colon 22.7% | MCF7 breast 14.9%

O=c1c2sc3ncccc3c2nnn1-c1ccccc1
inactive: T-47D breast 85.4% | BT-549 breast 108% | MDA-MB-435 melanoma 101% | SW-620 colon 109% | MCF7 breast 90.6% | HCT-116 colon 113% | KM12 colon 106%

O=S(=O)(NCCNc1nccc(-c2c(-c3ccc(F)cc3)nc3sccn23)n1)c1ccc(F)cc1
inactive: T-47D breast 60.1% | BT-549 breast 92.2% | MDA-MB-435 melanoma 55% | SW-620 colon 90.8% | MCF7 breast 30.9% | HCT-116 colon 60.4% | KM12 colon 76.5%

Cc1ccc(S(=O)(=O)NCCNc2nccc(-c3c(-c4ccc(O)cc4)nc4sccn34)n2)cc1
inactive: T-47D breast 85% | BT-549 breast 106% | MDA-MB-435 melanoma 86.4% | SW-620 colon 126% | MCF7 breast 93.7% | HCT-116 colon 100% | KM12 colon 100%

C/C=C/C1=CN2C(=O)c3cc(OC4OC(C)C(NC)C(C)(O)C4O)c(C)cc3N=C[C@@H]2C1 (stereo partly drawn)
active: T-47D breast -4.57% | BT-549 breast -41.2% | MDA-MB-435 melanoma -63.1% | SW-620 colon -0.311% | MCF7 breast 3.78% | HCT-116 colon 3.87% | KM12 colon -41.4%

COc1cc(-c2nn(-c3cccc(NC(=O)c4ccc(Cl)c(C(F)(F)F)c4)c3)cc2-c2ccncc2)ccc1Cl
inactive: T-47D breast 26.2% | BT-549 breast 49.7% | SW-620 colon 36.1% | MCF7 breast 37.6% | HCT-116 colon 24% | KM12 colon 28.8%
active: MDA-MB-435 melanoma -26.8%
